This is part of a sample that, as a whole, favours compounds with a hit. Of some 83,000 tested, about 20% had one in any assay.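 The endpoint reported here, percent growth, reads 100 for growth as untreated, 0 for no net growth and -100 for all cells dead.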 A number with no mark means an inactive call. Activity calls are given as the source filed them. The calls were made as follows: active = growth percent below 10; inactive = the rest.
Each compound was assayed on MDA-MB-435 melanoma (assay: NCI-60 one-dose screen, 48 h (100 = growth as untreated, 0 = no growth, -100 = all killed)). Details: 10 µM unless noted.

Q: For `Cc1csc(/N=C(N)/N=C(\N)c2cccc(Br)c2)n1`, which growth is on record?
A: The growth was 46.2%.

Q: Which growth does the source give for `Clc1ccc2[nH]cc(-c3nn4cc(-c5ccncc5)nc4s3)c2c1` here?
A: Its growth is 51%.

Q: `NS(=O)(=O)c1ccc(Nc2nc(Nc3ccccc3)nc(N3N=C(c4ccc(Cl)cc4)CC3c3ccc(Cl)cc3)n2)cc1` (stereo not given) was tested. Which growth did it give?
A: The growth was 39.1%.

Q: `NC1[C@H]2CN(c3cnc(C(=O)Nc4cc(F)cc5cccnc45)cn3)C[C@@H]12` (stereo not given in full) was tested. Which growth did it give?
A: Its growth is 90%.

Q: For `Cn1ncc2c(C(=O)c3ccc(F)cc3)nc(C(C)(C)C)nc21`, which growth is on record?
A: The growth was 97.9%.

Q: With `COc1ccc(C2c3[nH]c4ccc(Cl)cc4c3CCN2c2oc(CO)nc2C#N)cc1` (stereo not given) as the compound, how does the growth read?
A: The growth was 15.2%.

Q: With `Cc1ccc(Nc2nc(SC(C)C)nc(-c3ccccc3)c2C#N)cc1` as the compound, how does the growth read?
A: The growth was 102%.

Q: How did the growth turn out when `O=C1CSC(c2cn(-c3ccccc3)nc2-c2ccc(Cl)cc2)N1c1ccccc1` (stereo not given) was run?
A: The growth was 103%.

Q: Which growth does the source give for `O=C1Nc2ccc(F)cc2/C1=C\C(=O)c1ccc(NS(=O)(=O)c2ccccc2)cc1` here?
A: Its growth is 92.5%.

Q: With `COc1ccc2[nH]cc(-c3nn4cc(-c5ccncc5)nc4s3)c2c1` as the compound, how does the growth read?
A: The growth was 90.2%.

Q: `CC1=C(C)C(=O)C(Nc2ccc(C)cc2)=C(Br)C1=O` was tested. Which growth did it give?
A: The growth was 103%.

Q: Which growth does the source give for `CC(Nc1ncnc2ccc(-c3cnc4cnccn34)cc12)c1ccccc1` (stereo not given) here?
A: Its growth is 69.1%.

Q: How did the growth turn out when `Cc1ccc2c(n1)C(=O)C(Cl)=C(Nc1ccc(C(=O)OC(C)(C)C)cc1)C2=O` was run?
A: The growth was 87.6% [9.25 µM].

Q: For `CCOC(=O)c1c(NC(=O)c2cccc(C(F)(F)F)c2)sc2c1CCC(=O)C2`, which growth is on record?
A: Its growth is 59.4%.

Q: Which growth does the source give for `C/C(=N\NC(=O)/C=C/CC(=O)O)c1nnn(-c2ccc([N+](=O)[O-])cc2)c1C` here?
A: The growth was 103%.

Q: `Cc1[nH]c(C(=O)Nc2ccccc2OCc2cccc(C(=O)NC3CCNC3)c2)c(Cl)c1Cl` (stereo not given) was tested. Which growth did it give?
A: The growth was -53% (active).

Q: `N#Cc1nc(-c2ccccc2)oc1N1CCC(C2(C(F)(F)F)N=N2)CC1` was tested. Which growth did it give?
A: Its growth is 101%.

Q: Which growth does the source give for `CNC(=O)c1cc(-n2ccc3cc(NC(=O)Nc4ccc(N5CCN(C)CC5)c(C(F)(F)F)c4)ccc32)ccn1` here?
A: The growth was 22.5%.

Q: With `NS(=O)(=O)c1nnc(/N=C/c2c(O)[nH]c3ccccc23)s1` as the compound, how does the growth read?
A: The growth was 103%.

Q: For `C#C[C@]1(O)CC[C@H]2[C@@H]3CC=C4c5sc(NCc6ccccc6)nc5CC[C@]4(C)[C@H]3CC[C@@]21C`, which growth is on record?
A: The growth was 82.2%.

Q: For `CCOC(=O)c1c(NC(=O)c2ccc(C(F)(F)F)cc2)sc2c(CN3CCN(C)CC3)c(O)ccc12`, which growth is on record?
A: The growth was -61.5% (active).

Q: `CC(Nc1c(C#N)cnc2ccc(-c3cncc(-c4n[nH]c(=O)o4)c3)cc12)c1ccccc1` (stereo not given) was tested. Which growth did it give?
A: Its growth is 24%.

Q: For `Cc1ccc(-c2cc3nc(C(Cl)Cl)nc(-c4ccc(S(=O)(=O)N(C)C)cc4)n3n2)cc1`, which growth is on record?
A: Its growth is 88.6%.

Q: How did the growth turn out when `O=C(N/N=C\c1ccc([N+](=O)[O-])cc1)c1ccc2nc(-c3ccc(Br)cc3)[nH]c2c1` was run?
A: Its growth is 23.9%.

Q: `CN(C)S(=O)(=O)c1ccc(-c2nc(C(Cl)Cl)nc3cc(-c4ccccc4)nn23)cc1` was tested. Which growth did it give?
A: Its growth is 81.6%.

Q: `OCC(Nc1ncnc2ccc(-c3cnc4cnccn34)cc12)c1ccccc1` (stereo not given) was tested. Which growth did it give?
A: Its growth is 90%.

Q: Which growth does the source give for `COc1ccc(/C=N/N=C(/c2ccccc2)c2ccc3nc(-c4ccc(Cl)cc4)[nH]c3c2)cc1` here?
A: The growth was 85%.

Q: Which growth does the source give for `CCN(CC)S(=O)(=O)c1ccc(-c2nc(C(Cl)Cl)nc3cc(C)nn23)cc1` here?
A: Its growth is 14.8%.

Q: For `CN(C)CCNc1ccc2ncc(C#Cc3cncc(C(=O)Nc4ccc(CN5CCN(C)CC5)c(C(F)(F)F)c4)c3)n2n1`, which growth is on record?
A: The growth was 40.5%.

Q: With `COc1ccc(-c2nc(C#N)c(N3CCC(S(=O)(=O)N4CCOCC4)CC3)o2)cc1` as the compound, how does the growth read?
A: The growth was 99.3%.

Q: Which growth does the source give for `COc1ccc(OC)c(CCn2cncc2-c2c[nH]c3ccc(Cl)cc23)c1` here?
A: Its growth is 12.8%.

Q: With `NC(=O)c1c(NC(=O)c2ccc(C(F)(F)F)cc2)sc2c1CCC(=O)C2` as the compound, how does the growth read?
A: Its growth is -8.14% (active).

Q: `CN1CCN(c2ccc(Nc3nc(NCCNC(=O)c4ccccc4)c4sccc4n3)cc2)CC1` was tested. Which growth did it give?
A: The growth was 59.3%.

Q: For `Cc1ccc(S(=O)(=O)NCCCNc2nc(Nc3ccc(N4CCN(C)CC4)cc3)nc3ccsc23)cc1`, which growth is on record?
A: Its growth is 0.595% (active).

Q: How did the growth turn out when `COc1ccc(/C(=N\N=C(N)N)c2ccc(Cl)cc2)cc1OC` was run?
A: The growth was 58%.

Q: Which growth does the source give for `CCOC(=O)c1cccnc1Nc1ccc(NC(=O)Nc2ccc(Cl)c(C(F)(F)F)c2)cc1` here?
A: Its growth is 53.1%.

Q: `O=C1[C@@H]2Cc3c([nH]c4ccccc34)[C@H](c3ccc(Cl)cc3)N2C(=O)CN1C1CCN(Cc2ccccc2)CC1` was tested. Which growth did it give?
A: Its growth is 54.8%.

Q: Which growth does the source give for `CC1=Cc2ccccc2OC12C=Cc1ccccc1O2` (stereo not given) here?
A: Its growth is 105%.

Q: Which growth does the source give for `C#CCOc1cccc(/C(N)=N/C(N)=N/c2nc3ccccc3s2)c1` here?
A: Its growth is 104%.

Q: How did the growth turn out when `CC(Nc1ncnc2ccc(-c3cnc(N)nc3)cc12)c1ccccc1` (stereo not given) was run?
A: The growth was 50.4%.

Source: PubChem BioAssay (NCI)
